{
  "source": "ChEMBL document CHEMBL3988442",
  "about": "“University of Dundee, Small-Polar-MMV Screening Library” (2021)",
  "note": "Among all 48,000 compounds or so, about 13,000 (27%) showed an effect of 50% or more. The list shows a part of the results.",
  "data": [
    {"test_system": "Wolbachia pipientis", "test": "Anti-Wolbachia Cell-Based Screen", "format": "functional", "set-up": "scale not given: in the data most compounds retested in dose-response had high values", "conditions": "5 µM", "units": {"Percent Effect": "%"}, "values": [
      {"compound": "OCc1ccc(OCC(F)(F)F)cc1", "Percent Effect": 0.2216},
      {"compound": "Cc1ccccc1CNC(=O)CN1CCCC(Cc2nccn2C)C1", "note": "(configuration not stated)", "Percent Effect": 107},
      {"compound": "COc1ccc(OCCCNC(=O)NCc2csc(C)n2)cc1", "Percent Effect": -1.518},
      {"compound": "CN(Cc1nnc(C2CC2)o1)C1CCN(CCc2cccs2)C1", "note": "(configuration not stated)", "Percent Effect": -15.6},
      {"compound": "Cc1ncsc1CNC(=O)N1CCN(Cc2ccccc2)CC1C", "note": "(configuration not stated)", "Percent Effect": -7.787},
      {"compound": "Cc1ccc(N2CCC3(CC2)CCN(C2CCOCC2)CC3)nn1.O=C(O)C(F)(F)F", "Percent Effect": -17.16},
      {"compound": "CCOCCCNc1nc(CS(=O)(=O)c2ccccc2)cs1", "Percent Effect": -0.3734},
      {"compound": "Cc1nccn1CCCN1CCC(c2nccn2CC2CCC2)CC1", "Percent Effect": 81.99},
      {"compound": "CC(C)CCN1CC2(CCN(C3CCCOC3)CC2)OC1=O", "note": "(configuration not stated)", "Percent Effect": 10.38},
      {"compound": "CCOC(=O)N1CCC(Oc2ccc(C(F)(F)F)cn2)CC1", "Percent Effect": 91.75},
      {"compound": "COc1cc(F)cc(CNC(=O)Nc2ccn(CC(F)F)n2)c1", "Percent Effect": -8.907},
      {"compound": "Cc1nn(C)c(N(C)C)c1CNC1CCOc2c(F)cccc21", "note": "(configuration not stated)", "Percent Effect": -12.9},
      {"compound": "Cc1nn2cc(CCNC(=O)c3cc(C(C)C)no3)nc2s1", "Percent Effect": -4.133},
      {"compound": "O=C(N1CCOCC1CO)C1(c2cccs2)CCCC1", "note": "(configuration not stated)", "Percent Effect": 1.205},
      {"compound": "COc1ccc(C)cc1-n1cnnc1C1CCOCC1", "Percent Effect": 1.298},
      {"compound": "CCC(CO)NC(=O)c1cc(COc2ccc(OC)cc2Cl)[nH]n1", "note": "(configuration not stated)", "Percent Effect": -12.2},
      {"compound": "CCc1ncc(C(=O)N(C)CCc2nc3cc(OC)ccc3[nH]2)cn1", "Percent Effect": 4.765},
      {"compound": "CCCOCCN1CCC2(CC1)CC(=O)N(Cc1cc(F)cc(F)c1)C2", "Percent Effect": 102.6},
      {"compound": "CNc1cncc(C2CCCN2C(=O)c2ccc3c(c2)CCC3)n1", "note": "(configuration not stated)", "Percent Effect": 112.1},
      {"compound": "CNC(=O)NC1CC2(CCNCC2)c2ccc(C)cc21", "note": "(configuration not stated)", "Percent Effect": 2.029},
      {"compound": "CCCC(=O)NC(Cc1ccc(C)cc1)c1ccccn1", "note": "(configuration not stated)", "Percent Effect": -7.589},
      {"compound": "Cn1nccc1C(=O)N1CCCC1c1ccc(C(=O)N2CCOCC2)s1", "note": "(configuration not stated)", "Percent Effect": -16.33},
      {"compound": "CCN(CC)CCCC(C)NC(=O)c1ccccc1-n1cccn1", "note": "(configuration not stated)", "Percent Effect": 7.306},
      {"compound": "O=C(O)C(F)(F)F.O=C([C@H]1CCCO1)N1CC[C@H](O)[C@@H]1Cc1ccncc1", "Percent Effect": -12.15},
      {"compound": "OCc1csc(N2CCN(Cc3cccc(F)c3)CC2)n1", "Percent Effect": -8.687},
      {"compound": "CC(=O)N1CCN(C(=O)CN2CCN(c3cccc(C)c3)CC2)CC1", "Percent Effect": 4.87},
      {"compound": "Cc1nc2c(C#N)cnn2c(C)c1CCC(=O)N(C)C1CC1", "Percent Effect": -17.24},
      {"compound": "FC1(F)CCN(Cc2ccncc2)CC12CCN(c1cnccn1)C2.O=C(O)C(F)(F)F.O=C(O)C(F)(F)F.O=C(O)C(F)(F)F", "note": "(configuration not stated)", "Percent Effect": 91.26},
      {"compound": "COc1ccc(CCN2CCOC(Cn3nc(C)nc3C)C2)cc1", "note": "(configuration not stated)", "Percent Effect": 6.569},
      {"compound": "O=C1N[C@@H]2CCN(C(=O)N3CCOCC3)[C@@H]2C(=O)N1Cc1ccccc1", "Percent Effect": 7.346},
      {"compound": "CCOCC1CN(Cc2ccoc2)Cc2nn(CC3CC3)cc21.O=C(O)C(F)(F)F", "note": "(configuration not stated)", "Percent Effect": -8.348},
      {"compound": "CNc1cc(C)nc(N2C[C@H](C3CC3)[C@@H](N)C2)n1", "Percent Effect": -22.96},
      {"compound": "Cc1cc(=O)n2nc(Oc3cccc(C(N)=O)c3)sc2n1", "Percent Effect": 92.57},
      {"compound": "Cc1cc(-c2ccccc2)nc(C2CCCN2S(C)(=O)=O)n1", "note": "(configuration not stated)", "Percent Effect": 91.07},
      {"compound": "c1ccc2[nH]c(C3CCN(Cc4nc(C5CC5)no4)CC3)cc2c1", "Percent Effect": 8.105},
      {"compound": "O=C1CN(Cc2cn(C3CCN(C4CSCCSC4)CC3)nn2)CCN1", "Percent Effect": 9.418},
      {"compound": "O=C(c1cccc(=O)[nH]1)N(Cc1ccsc1)CC1CCCO1", "note": "(configuration not stated)", "Percent Effect": -26.62},
      {"compound": "O=C1NCC2(CCCN(C(=O)Nc3ccc4occc4c3)CC2)O1", "note": "(configuration not stated)", "Percent Effect": -22.41},
      {"compound": "Cc1ccc2c(c1)OCCN2C(=O)c1ccc(=O)n(C)c1", "Percent Effect": 10.97},
      {"compound": "CCN(CC)CCc1nc2c([nH]1)CC(c1ccc(Cl)cc1)CNC2=O", "note": "(configuration not stated)", "Percent Effect": -9.032},
      {"compound": "CN1CCN(C(=O)Cn2nc(C(F)(F)F)c(Br)c2C2CC2)CC1", "Percent Effect": 120.3},
      {"compound": "Cc1ccc(N2CCCN(C(=O)CCc3nccs3)CC2)nn1", "Percent Effect": 105.9},
      {"compound": "O=C(C[C@@H]1COC[C@H]2CN(Cc3ccc(F)cc3)C[C@@H]12)N1CCCCO1.O=C(O)C(F)(F)F", "Percent Effect": 6.294},
      {"compound": "CCc1cnc(C)nc1NCCNc1nc(C)cc(=O)[nH]1", "Percent Effect": -6.452},
      {"compound": "CCCS(=O)(=O)NCC1OCCc2cn(CC3CCOCC3)nc21", "note": "(configuration not stated)", "Percent Effect": -15.6},
      {"compound": "COCc1cc(CNC(=O)c2c(O)cccc2O)n[nH]1", "Percent Effect": 12.71},
      {"compound": "Cc1cc(C(=O)N(C)C(C)CC(C)C)on1", "note": "(configuration not stated)", "Percent Effect": -13.06},
      {"compound": "O=C(CCn1ccc(=O)[nH]c1=O)N1CCC(Oc2ccccn2)CC1", "Percent Effect": 4.456},
      {"compound": "COc1ccc(CN2C[C@@H]3OCC(=O)N(CC(N)=O)[C@@H]3C2)cc1", "Percent Effect": -8.877},
      {"compound": "O=C(NCC(F)F)N1CCC(n2ccc(C(F)(F)F)n2)CC1", "Percent Effect": 4.357},
      {"compound": "O=C(O)C(F)(F)F.O=C(O)C(F)(F)F.c1cncc(N2CCCC3(CCN(CCN4CCCC4)CC3)C2)c1", "Percent Effect": 112},
      {"compound": "CS(=O)(=O)c1ccc(CNC(=O)N2CCC(C(N)=O)C2)cc1", "note": "(configuration not stated)", "Percent Effect": -0.5949},
      {"compound": "Cc1noc(C)c1-c1nc(C2CCCN(C(=O)C(C)C)C2)ccc1CO", "note": "(configuration not stated)", "Percent Effect": 110.5},
      {"compound": "CCc1c(C)nc2n(c1=O)CC(C(=O)Nc1sccc1C(=O)OC)CS2", "note": "(configuration not stated)", "Percent Effect": 119.9},
      {"compound": "Cc1cnn(CC2CN(CC(=O)Nc3nnc(C)s3)CCO2)c1", "note": "(configuration not stated)", "Percent Effect": -4.997},
      {"compound": "Cn1nc(C(=O)N2CCSCC2)cc1NC(=O)c1ccccc1", "Percent Effect": 96.7},
      {"compound": "CN(Cc1cccnc1)C1CC2(CCN(C(=O)c3cnccn3)CC2)C1", "Percent Effect": -5.762},
      {"compound": "Cn1c(NC(=O)CNC(=O)C2CCCC2)nc2cc(Cl)ccc21", "Percent Effect": 10.58},
      {"compound": "Cc1nc(O)cc(C2CCCN2CCO)n1", "note": "(configuration not stated)", "Percent Effect": 112.5},
      {"compound": "CC(CCc1ccc(F)c(F)c1)NS(=O)(=O)Cc1ccon1", "note": "(configuration not stated)", "Percent Effect": 102},
      {"compound": "Cc1cc(C(C)(O)CNC(=O)OC(C)(C)C)c(C)o1", "note": "(configuration not stated)", "Percent Effect": 0.294},
      {"compound": "c1cc(CCN2CCCC2CN2CCCCC2)ccn1", "note": "(configuration not stated)", "Percent Effect": 39.01},
      {"compound": "CC(C)=CCN1CCOC(Cn2nc(C)cc2C)C1", "note": "(configuration not stated)", "Percent Effect": -20.01},
      {"compound": "O=C1CCC2(CCNCC2)CN1CCCNc1cccnc1", "Percent Effect": -8.003},
      {"compound": "O=C(CCn1cccn1)N1CCC(c2nnc(-c3ccccn3)o2)CC1", "Percent Effect": 80.52},
      {"compound": "Cc1nc(-c2cc(Cl)c3c(c2)CC(CN)O3)c[nH]1", "note": "(configuration not stated)", "Percent Effect": 12.8},
      {"compound": "COc1cccc(NC(=O)NCC(O)c2ccc(F)cc2F)c1", "note": "(configuration not stated)", "Percent Effect": 109.6},
      {"compound": "CCc1cnc(N2CC[C@H]3[C@@H]2CCC(=O)N3CC2CCOCC2)nc1.O=C(O)C(F)(F)F", "Percent Effect": -1.93},
      {"compound": "Cc1cc(CN(C)C(=O)c2cccc(N3CCCC3=O)c2)no1", "Percent Effect": 3.879},
      {"compound": "Cc1nc(N(C)C)nc2c1COCC21CCN(C(=O)NCC(C)C)C1", "note": "(configuration not stated)", "Percent Effect": 114.7},
      {"compound": "COCCc1noc(CNC2CCCN(c3cccnn3)C2)n1", "note": "(configuration not stated)", "Percent Effect": 6.075},
      {"compound": "CCC[C@H]1CN(Cc2ccc3c(c2)OCCO3)C[C@@H]1NC(=O)COC", "Percent Effect": -19.75}
    ]}
  ]
}
